Screening results from PubChem.
PNC inhibitor: perinucleolar compartment assembly inhibition; actives 3.1% (n = 140,000); PC3M PTB-GFP, PNC prevalence imaging, 16 h; stronger effect = lower value; activity change (PNC), negative = inhibition, % at 10 µM;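 active = readout at or below -70, meaning at least 70% loss of cells showing the perinucleolar compartment, a nuclear body marking cancer cells; inconclusive = readout between -30 and a set limit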;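 note: plate controls were DMSO wells for no effect and camptothecin positive control wells for full effect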
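PC3M cells stably expressing PTB-GFP, 750–1000 cells/well, treated 16 h at 37 °C with compound (23 nl of library stock), in duplicate. After paraformaldehyde fixation and Hoechst stain, imaged at 20x; PNC prevalence scored by image analysis.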
Lamin A splicing: LMNA splicing modulation | HeLa LMNA splicing GFP/RFP minigene ratio, 48 h | Potency, µM (doses to about 46.1 µM), for the others: at the highest dose ratio change, negative = inhibition, usual class: inhibitors | actives 0.01% (n = 200,000) | AID 1487; active = well fitted inhibition curve with a large enough effect in the signal ratio, with a control signal flat, not every such curve was filed as active; inconclusive = small, poorly fitted or top-dose-only effect, or effect the other way, or a change in a side signal; the % refers to the signal ratio; note: potency is the fitted concentration of half-maximal effect
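S3 HeLa cells stably expressing lamin A-EGFP splicing minigene plus DsRed2, 600 cells/well, 48 h compound exposure at 37C. Laser-scanning cytometry; analysed as GFP (500-530 nm)/RFP (575-640 nm) total intensity ratio; 0.5% DMSO vehicle.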
IMPase cell inh: membrane-permeable compound that blocks inositol monophosphatase; AID 901; CHO-M1 cells, IP1 accumulation, HTRF TR-FRET ratio; 120,000 tested, under 10 active; inhibition (IP1 accumulation), % at 46.1 µM; active = well fitted curve in the direction sought with a large enough effect in the signal ratio, not every such curve was filed as active; inconclusive = small, poorly fitted or top-dose-only effect, or a change in a side signal; inactive = no such curve, though single readings can be large or run the other way; the % refers to the signal ratio;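 note: cells stimulated with carbachol in lithium chloride buffer; plate controls were DMSO basal wells for no effect and reference inhibitor wells for full effect; higher means more IMPase inhibition seen as more IP1 and lower FRET ratio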
Target sequence (P97697 whole entry, looked up): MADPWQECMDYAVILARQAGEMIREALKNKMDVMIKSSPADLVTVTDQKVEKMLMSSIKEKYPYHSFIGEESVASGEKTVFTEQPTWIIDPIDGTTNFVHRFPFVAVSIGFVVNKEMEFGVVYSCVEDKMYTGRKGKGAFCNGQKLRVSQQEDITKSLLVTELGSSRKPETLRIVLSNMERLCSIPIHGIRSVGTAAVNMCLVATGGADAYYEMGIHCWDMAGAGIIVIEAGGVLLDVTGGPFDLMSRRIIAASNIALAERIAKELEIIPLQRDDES
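Carbachol-driven Gq signalling in CHO-M1 cells (2000/well) generates IP1. Compounds that block IMPase raise IP1 and so reduce the FRET signal from Eu-anti-IP1 and d2-IP1 after a 10 min room-temperature lysis.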
The depositor's hits bear a star; [ ] = another dose, or the depositor's remark. Only a selection was taken, and hits are over-represented in it overall. Unless noted, % is set by controls: 0 for no effect and ±100 for the full control effect.

How did COc1ccc(CCn2c3c(c(=O)[nH]c2=O)C(NC(=O)c2ccccc2)(C(F)(F)F)C(=O)N3)cc1OC (stereo not given) do in these assays?
IMPase cell inh: -3

What do the screens show for `Cc1ccc(Cn2nnnc2CN2CCC(O)(c3ccccc3F)CC2)cc1`?
PNC inhibitor: -100*; Lamin A splicing: -12%; IMPase cell inh: 7

What do the screens show for `CCCOc1cccc(C(=O)Nc2ccc(-c3nc4ccccc4o3)cc2)c1`?
IMPase cell inh: 3

Results for O=C(CSc1nnc(-c2cccnc2)n1-c1ccccc1)Nc1ccccc1 ?
PNC inhibitor: -100*; Lamin A splicing: -11%; IMPase cell inh: -9

What do the screens show for `COc1ccc(C2=NOC(Cn3c(Cc4ccc(Cl)cc4)nc4c3c(=O)n(C)c(=O)n4C)C2)cc1` (stereo not given)?
PNC inhibitor: -108*; Lamin A splicing: -8%; IMPase cell inh: 6

Results for Cc1c(Cl)cccc1NC(=O)CNCc1ccccc1F ?
Lamin A splicing: 0%[46 µM]

Results for O=c1[nH]c(SCc2ccc(Cl)cc2)nc2[nH]ncc12 ?
Lamin A splicing: -12%[46 µM]

What do the screens show for `CCOC(=O)N1CCN(S(=O)(=O)c2cc(Br)cc3c2N(C(=O)CC)CC3)CC1`?
PNC inhibitor: inconclusive; Lamin A splicing: 0%; IMPase cell inh: -16

Results for Cc1ccc(CNC(=O)CN2CCN(Cc3ccc(F)cc3Cl)C2=O)cc1 ?
IMPase cell inh: 3

Results for COCCc1nn2c(=O)cc(COC(=O)c3ccco3)nc2s1 ?
Lamin A splicing: -2%[46 µM]

What do the screens show for `C=CCNC(=S)Nc1ccc(Br)cc1F`?
PNC inhibitor: -88*; Lamin A splicing: inconclusive; IMPase cell inh: -4

How did COc1ccc(-c2cc(C(F)(F)F)nc(SCCC(=O)Nc3ccc(O)cc3)n2)cc1 do in these assays?
IMPase cell inh: 0

How did CCc1ccc(NC(=O)C2CCN(C(=O)N3CC(CC)Oc4ccccc43)CC2)cc1 (stereo not given) do in these assays?
Lamin A splicing: -19%[46 µM]

How did Cc1cc(C(=O)Oc2ccccc2C(=O)O)c(C)o1 do in these assays?
PNC inhibitor: -100*; Lamin A splicing: 21%; IMPase cell inh: 5

Results for CCC1(C)Cc2ccccc2-c2c1c(=O)n(-c1ccc(C)cc1)c1nnnn21 (stereo not given) ?
PNC inhibitor: 22; Lamin A splicing: 2%; IMPase cell inh: -6

Results for CC1(C)CC(=O)C(C(=O)c2ccccc2)C(=O)C1 ?
Lamin A splicing: 2%[46 µM]

What do the screens show for `O=C(COC(=O)[C@H](Cc1ccccc1)NC(=O)c1ccco1)NC(c1ccccc1)c1ccccc1`?
PNC inhibitor: inconclusive; Lamin A splicing: 12%; IMPase cell inh: 4

What do the screens show for `O=C(Cc1ccccc1)NC1CCN(S(=O)(=O)c2ccc(C(=O)O)cc2)CC1`?
PNC inhibitor: 94; Lamin A splicing: -6%; IMPase cell inh: 6

Results for CCOc1ccc(C(CC(=O)O)NC(=O)C(Sc2ccccc2)c2ccccc2)cc1 (stereo not given) ?
Lamin A splicing: 17%[9.22 µM]

How did Cc1cnc(C)c(N(C)NC(=S)Nc2ccccc2)n1 do in these assays?
PNC inhibitor: -109*; Lamin A splicing: 4%

How did Cc1ccc(C(=O)CSc2nnc(-c3ccco3)o2)o1 do in these assays?
PNC inhibitor: inconclusive; Lamin A splicing: 11%; IMPase cell inh: 0

What do the screens show for `CC[n+]1ccc(C(=O)NCc2ccccc2)cc1`?
Lamin A splicing: 9%[46 µM]

How did CN(NC(=O)c1ccc(Cl)cc1)c1cccc(Cl)n1 do in these assays?
PNC inhibitor: 120; Lamin A splicing: -2%; IMPase cell inh: 6

How did COc1cccc(-n2c(SC3CCOC3=O)nc3ccccc3c2=O)c1 (stereo not given) do in these assays?
PNC inhibitor: -100*; Lamin A splicing: -12%; IMPase cell inh: 14

What do the screens show for `CC(=O)OCC(=O)Nc1c(C)cc(C)cc1C`?
Lamin A splicing: 3%[46 µM]

Results for O=C(CS(=O)(=O)c1cccc2nsnc12)NCc1ccccc1 ?
Lamin A splicing: 3%[46 µM]

How did O=C(O)c1cccc(N2C(=O)C3CC=C(Cl)CC3C2=O)c1 (stereo not given) do in these assays?
PNC inhibitor: 50; Lamin A splicing: 0%; IMPase cell inh: -1

Results for Cc1cc(Cl)c(OCCN2C(=O)NC(C)(C)C2=O)c(Br)c1 ?
PNC inhibitor: -5; Lamin A splicing: -6%; IMPase cell inh: 4

What do the screens show for `Cc1ccc(NC(=O)Cc2noc3ccccc23)cc1`?
PNC inhibitor: -99*; Lamin A splicing: -18%

How did O=C1OC(N2CCN(C/C=C/c3ccccc3)CC2)c2ccccc21 (stereo not given) do in these assays?
PNC inhibitor: -86*; Lamin A splicing: 0%; IMPase cell inh: inconclusive

How did Cc1ccc(-c2nn(CC(N)=O)c(=O)c3ccccc23)cc1S(=O)(=O)N(C)C do in these assays?
PNC inhibitor: -3; Lamin A splicing: -8%; IMPase cell inh: 3

Results for Cc1ccc(/C=N/NC(=O)c2cc(C3CC3)nc3ccccc23)o1 ?
PNC inhibitor: -108*; Lamin A splicing: inconclusive

How did O=C(CCC(=O)N(CC(=O)NC1CCCC1)Cc1ccc2c(c1)OCO2)Nc1ccccn1 do in these assays?
PNC inhibitor: -94*; Lamin A splicing: 2%; IMPase cell inh: 2

How did CCOc1ccc(C(c2c(O)cc(C)n(Cc3ccco3)c2=O)N2CCN(c3ccccc3)CC2)cc1 (stereo not given) do in these assays?
Lamin A splicing: -9%[46 µM]

How did CC(=O)c1ccc(N2CCN(C(=S)NCCCN(C)C)CC2)cc1 do in these assays?
Lamin A splicing: -4%[46 µM]

What do the screens show for `COCCn1nnnc1C(c1cccs1)N1CCCC(C)C1` (stereo not given)?
Lamin A splicing: 12%[46 µM]

What do the screens show for `CC(=O)Nc1cccc2c1C(=O)N(c1ccc(OC(C)=O)cc1)C2=O`?
Lamin A splicing: -2%[46 µM]

How did O=C(O)CN(c1ccc(F)cc1)S(=O)(=O)c1ccc2c(c1)OCCO2 do in these assays?
PNC inhibitor: 27; Lamin A splicing: 1%; IMPase cell inh: -9

What do the screens show for `CCOC(=O)C1CCN(C(=O)Cn2c(-c3cccs3)cc3cc(Cl)ccc32)CC1`?
Lamin A splicing: -18%[46 µM]

What do the screens show for `Cn1cccc1C(=O)c1cccc([N+](=O)[O-])c1`?
Lamin A splicing: 7%[46 µM]

How did COc1cc(C(c2c(C)[nH][nH]c2=O)c2c(C)[nH][nH]c2=O)ccc1OC(C)C do in these assays?
PNC inhibitor: -80*; Lamin A splicing: -2%; IMPase cell inh: 0

Results for Cc1nnc(NC(=O)C(C)Oc2ccc3c(C)cc(=O)oc3c2)s1 (stereo not given) ?
PNC inhibitor: -107*; Lamin A splicing: 11%; IMPase cell inh: 12

Results for Cc1cc(=O)c2ccccc2n1CC(=O)NCc1ccccc1 ?
PNC inhibitor: -96*; Lamin A splicing: inconclusive

How did CCCCS(=O)CC(COc1ccc(Cl)cc1)OC(=O)c1ccccc1 (stereo not given) do in these assays?
PNC inhibitor: -119*; Lamin A splicing: inconclusive; IMPase cell inh: 16

How did COC(=O)C1=C(C(=O)OC)[C@@H]2Nc3ccccc3[C@@]23C[C@@H](C(=O)OC)N(C(=O)COCc2ccccc2)C3=N1 do in these assays?
Lamin A splicing: -18%[9.22 µM]
